The source of these data is PubChem BioAssay.

Activity calls are given as the source filed them.

For one experiment, the target named is Albumin (Bos taurus) (UniProt P02769). Description: bovine serum albumin binders on microarray, profiling panel, artefact control for SMM control protein annotation, biochemical, small-molecule microarray, Alexa647 label, 635/667 nm fluorescence (AID 1118).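 Further: score merges 667 nm emission intensity and signal-to-noise per printed compound spot.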 Conditions: BSA-A647 binding, fluorescence 635 nm, higher = more signal.
Chain of Albumin (Bos taurus) (P02769 whole entry, looked up): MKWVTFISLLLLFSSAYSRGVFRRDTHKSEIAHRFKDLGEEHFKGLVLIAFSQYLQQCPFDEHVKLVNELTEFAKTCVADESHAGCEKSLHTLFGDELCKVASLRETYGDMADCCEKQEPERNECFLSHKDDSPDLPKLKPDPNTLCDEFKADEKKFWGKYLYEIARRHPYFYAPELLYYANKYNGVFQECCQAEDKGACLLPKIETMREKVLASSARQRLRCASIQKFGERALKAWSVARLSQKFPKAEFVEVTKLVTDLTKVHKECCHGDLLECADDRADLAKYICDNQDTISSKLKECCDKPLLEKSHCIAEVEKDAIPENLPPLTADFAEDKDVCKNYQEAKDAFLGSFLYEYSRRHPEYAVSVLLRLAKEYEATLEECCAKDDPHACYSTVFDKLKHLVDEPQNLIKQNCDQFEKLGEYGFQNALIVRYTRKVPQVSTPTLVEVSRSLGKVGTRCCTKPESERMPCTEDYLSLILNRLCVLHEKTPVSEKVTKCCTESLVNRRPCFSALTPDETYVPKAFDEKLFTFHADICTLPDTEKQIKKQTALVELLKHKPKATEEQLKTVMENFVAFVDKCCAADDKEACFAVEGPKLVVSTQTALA
The nature of experiment [1]: small-molecule microarray binders of probe aXIP, primary screen, biochemical, NeuroSMM set, 635/667 nm fluorescence (AID 1119).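 Further: probe is the protein aXip251-270 applied at 1 µg/mL to compound-printed slides; binding of probe to printed compounds measured as 667 nm fluorescence plus signal to noise.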 Conditions: higher = more signal, called active from +8 up or from −8 down.
The nature of experiment [2]: small-molecule binders of probe aNOTCH3, primary screen, biochemical, small-molecule microarray, 635/667 nm fluorescence (AID 1120).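 Further: probe is a biotin-tagged antibody raised against NOTCH3 rather than NOTCH3 protein; score merges spot fluorescence near 667 nm with spot signal to noise.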 Conditions: higher = more signal.
Experiment [3] is described as follows: small-molecule binders of probe aNOTCH2, primary screen, biochemical, small-molecule microarray, 635/667 nm fluorescence (AID 1121).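 Further: score merges feature fluorescence read at 667 nm with its signal to noise.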 Conditions: higher = more signal.
The target in experiment [4] is Carbonic anhydrase 2 (Homo sapiens) (UniProt P00918). Description: CAII small-molecule binders, profiling panel, biochemical, small-molecule microarray, Alexa647-labelled CAII (AID 1122). Conditions: CAII-A647 binding fluorescence, higher = more signal.
Experiment [5] is described as follows: COS7 lysate on small-molecule microarray, probe aHis, 635 nm (AID 1123).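 Further: z-score combines 667nm fluorescence intensity with signal-to-noise per printed compound spot.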 Conditions: COS7 cell lysate, fluorescence, higher = more signal.
Experiment [6] is described as follows: compound binding in COS7 lysate, probe aLAP1, primary screen, cell lysate, small-molecule microarray (AID 1124).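 Further: lysate comes from COS7 cells expressing LAP1 and is applied at 0.3 µg/mL; score merges spot fluorescence near 667 nm with signal-to-noise over triplicate slides.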 Conditions: probe aLAP1, fluorescence, higher = more signal.
Another experiment concerns Sam68 (KHDRBS1). Description: Sam68 small-molecule binders, primary screen, biochemical, small-molecule microarray, 635 nm fluorescence (AID 1125).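 Further: score merges 667 nm channel intensity with signal to noise over triplicate slides.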 Conditions: small-molecule microarray binding, higher = more signal.
The subject of experiment [7] is Chordin-like protein 2 (CHRDL2). Description: CHRDL2 small-molecule binders, primary screen, biochemical, small-molecule microarray, 635 nm fluorescence (AID 1126).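 Further: printed compound slides probed with Chrdl2 protein at 4 µg/mL for 1 h at 4 C; score merges 667 nm emission intensity with signal to noise over three replicate slides.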 Conditions: small-molecule microarray binding, fluorescence 635 nm; higher = more signal.
In experiment [8] the target is Concanavalin-A (Canavalia ensiformis) (UniProt P02866). Briefly: ConA small-molecule binders, primary screen, artefact control for SMM control protein annotation, biochemical, small-molecule microarray, Alexa647 label, 635 nm (AID 1127).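 Further: z combines 667 nm emission intensity with signal-to-noise across three replicate slides.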 Conditions: ConA-A647 binding fluorescence, higher = more signal.
Chain of Concanavalin-A (Canavalia ensiformis) (P02866 whole entry, looked up): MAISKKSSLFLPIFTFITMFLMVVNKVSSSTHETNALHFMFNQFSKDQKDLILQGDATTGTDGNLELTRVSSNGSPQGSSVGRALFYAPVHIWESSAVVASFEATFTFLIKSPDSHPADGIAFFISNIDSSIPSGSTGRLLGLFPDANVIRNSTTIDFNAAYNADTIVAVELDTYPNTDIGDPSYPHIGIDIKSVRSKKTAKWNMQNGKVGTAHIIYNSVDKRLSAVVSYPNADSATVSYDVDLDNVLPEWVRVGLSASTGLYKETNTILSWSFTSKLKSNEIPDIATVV

Take `CCCCCCCCCCC(O)C1C=CC2C(=O)N(c3ccccc3)C(=O)C2N1Nc1ccc([N+](=O)[O-])cc1` (stereo not given): the composite z-score in the experiment with Albumin (Bos taurus) was 0.804; in experiment [2], 0.216; in [3], -0.0984; in experiment [4] it was 0.594; in experiment [5], 1.63; in experiment [6], 0.109. Further, the composite z-score in the experiment on Sam68 (KHDRBS1) is 1.31; in experiment [7], -0.301; in experiment [8], 1.05. The composite Z-score in [1] was 0.568 (inactive).

As for `NC(=O)[C@@]1(CCS(=O)(=O)c2ccccc2)N=C(c2ccc(OCCCO)cc2)O[C@H]1c1ccccc1`, the composite z-score is 0.737 in the experiment with Albumin (Bos taurus); 0.0793 in experiment [2]; -0.0531 in experiment [3]; 0.801 in experiment [4]; 2.86 in [5]; 0.821 in experiment [6]. For the same compound, the composite z-score was 1.2 with Sam68 (KHDRBS1), -1.12 in experiment [7] and 1.14 in [8]. Also, the composite Z-score in [1] was -0.0775 (inactive).

For `Cc1ccc(S[C@]2(C(=O)NCCN3CCOCC3)CC(=O)N(C3CCCCC3)[C@@H]2c2ccc(CO)cc2)cc1`, the composite z-score was 0.869 with Albumin (Bos taurus); 0.0525 in experiment [2]; -0.0621 in [3]; 0.617 in experiment [4]; 1.83 in experiment [5]; 0.437 in experiment [6]. In addition, the composite z-score in the experiment with Sam68 (KHDRBS1) was 1.16; in experiment [7] it was -0.179; in experiment [8] it was 1.07. Moreover, the composite Z-score in experiment [1] was 0.562 (inactive).

For `CC(C)CNC(=O)[C@@]1(C)c2ccccc2C(=O)N(C(C)C)[C@H]1c1ccc(CO)cc1`, the composite z-score in the experiment with Albumin (Bos taurus) was -1.44; in experiment [2], -0.146; in experiment [3] it was -0.132; in experiment [4], 0.903; in [5], -0.445; in [6], -0.121. Also, the composite z-score in the experiment on Sam68 (KHDRBS1) was -1.06; in [7], -1.02; in [8] it was -2. Moreover, the composite Z-score in experiment [1] was -0.0662 (inactive).

In the case of `CCCNC(=O)[C@@]1(C)c2ccccc2C(=O)N(Cc2cc(F)cc(C(F)(F)F)c2)[C@H]1c1ccc(CO)cc1`, the composite z-score with Albumin (Bos taurus) was 0.695; in experiment [2], -0.201; in experiment [3] it was -0.0569; in [4], 0.587; in experiment [5] it was 2.24; in [6], -0.337. In addition, the composite z-score with Sam68 (KHDRBS1) was -0.0127; in [7] it was -1.76; in experiment [8], -0.365. In addition, in [1], the composite Z-score was 0.373 (inactive).

On to `CN1C(=O)C2C=CC(C(O)C(c3ccccc3)c3ccccc3)N(Nc3ccccc3)C2C1=O` (stereo not given), for which the composite z-score in the experiment with Albumin (Bos taurus) is 0.959; in [2], 0.466; in experiment [3], 0.0018; in experiment [4], 0.453; in experiment [5], 2.72; in [6], -0.167. The composite z-score in the experiment on Sam68 (KHDRBS1) was 1.31; in experiment [7], 0.106; in [8], 1.16. Further, the composite Z-score in experiment [1] was 0.462 (inactive).

Take `C=CCC(OC(C)=O)[C@@H]1[C@@H](N(Cc2cc3ccccc3o2)C(=O)c2cccc3ccccc23)c2cc(OCCCO)ccc2N1C(=O)Cc1ccc2ccccc2c1` (stereo not given in full): the composite z-score was 0.398 in the experiment with Albumin (Bos taurus); 0.0496 in experiment [2]; -0.0928 in [3]; 0.0704 in experiment [4]; 0.256 in experiment [5]; 0.0592 in experiment [6]. Besides, the composite z-score was -0.301 with Sam68 (KHDRBS1), 0.16 in experiment [7] and 0.106 in experiment [8]. Further, in experiment [1], the composite Z-score is 0.182 (inactive).

Regarding `C=C(/C(=C/C[C@@H](OC(C)=O)c1ccc(CO)o1)c1cnc2ccccc2c1)C(C)C`, the composite z-score with Albumin (Bos taurus) was -0.243; in [2], 0.12; in experiment [3], -0.0771; in experiment [4] it was 0.815; in [5], 1.5; in [6], 1.11. For the same compound, the composite z-score in the experiment with Sam68 (KHDRBS1) was 1.3; in experiment [7], 0.847; in experiment [8], 0.971. Besides, in experiment [1], the composite Z-score is 1.64 (inactive).

`O=C1O[C@@H](c2ccccc2)[C@@H](c2ccccc2)N2[C@@H](c3ccc(O)cc3)[C@]3(C(=O)Nc4ccccc43)[C@@H](C(=O)NC[C@H](O)c3ccccc3)[C@H]12`: the composite z-score with Albumin (Bos taurus) is 0.726; in experiment [2] it was -0.242; in [3] it was -0.0885; in experiment [4] it was 0.699; in [5], 1.66; in experiment [6], -0.238. For the same compound, the composite z-score with Sam68 (KHDRBS1) amounted to 0.607; in experiment [7] it was 0.458; in [8] it was 0.442. Moreover, the composite Z-score in experiment [1] is 0.0895 (inactive).

Take `C=C(COC)C(=O)CC[C@H](OC(=O)c1cccnc1)c1ccccc1OCCO`: the composite z-score with Albumin (Bos taurus) is 0.233; in experiment [2], 0.217; in experiment [3], -0.0846; in [4], 0.286; in [5] it was 0.765; in experiment [6] it was 0.591. In addition, the composite z-score with Sam68 (KHDRBS1) amounted to 1.32; in experiment [7] it was 0.906; in experiment [8] it was 0.475. Besides, the composite Z-score in experiment [1] was 0.708 (inactive).

In the case of `CC(C)(C)OC(=O)CC[C@@]1(C(=O)N2CCOCC2)N=C(c2ccc(OCCCO)cc2)O[C@@H]1c1ccccc1N=[N+]=[N-]`, the composite z-score was 0.899 with Albumin (Bos taurus); 0.336 in experiment [2]; -0.0463 in [3]; 0.74 in experiment [4]; 3.35 in experiment [5]; 1.51 in [6]. Further, the composite z-score is 1.3 in the experiment with Sam68 (KHDRBS1), -0.16 in experiment [7] and 1.14 in experiment [8]. For the same compound, the composite Z-score in [1] was 0.817 (inactive).

With `CN1C(=O)C2C=CC(C(O)c3ccc(Br)cc3)N(Nc3ccccc3)C2C1=O` (stereo not given), the composite z-score with Albumin (Bos taurus) was found to be 0.768; in [2], 0.145; in experiment [3], 0.0498; in experiment [4], 0.678; in [5], 0.991; in experiment [6], 0.204. The composite z-score is 0.168 with Sam68 (KHDRBS1), -0.723 in [7] and -0.597 in [8]. Further, the composite Z-score in experiment [1] was 0.304 (inactive).

As for `O=C1O[C@H](c2ccccc2)[C@H](c2ccccc2)N2[C@H]1[C@@H](C(=O)NC[C@H](O)c1ccccc1)[C@]1(C(=O)Nc3ccc(C#CC4(O)CCCCCC4)cc31)[C@H]2c1ccccc1OCCO`, the composite z-score with Albumin (Bos taurus) is 0.574; in [2], -0.0694; in [3], 0.0785; in experiment [4] it was 0.411; in experiment [5], 1.45; in experiment [6], 1.29. The composite z-score in the experiment with Sam68 (KHDRBS1) is 1.32; in experiment [7], 0.117; in experiment [8], 0.8. Further, the composite Z-score in experiment [1] was 0.228 (inactive).
